Hits are enriched below; roughly 2.8% of the tested compounds scored in any of these assays.
NSD2 HMT inh: inhibitors of human histone methyltransferase NSD2; O96028; NSD2 peptide methylation, AlphaScreen, 120 min; inhibition, % at 12.5 µM; hit rate 0.54% among 310,000; in the data active = inhibition above about 50%
N-glyco inh: blocks N-linked glycosylation in D54 reporter cells; D54 ERlucT glycosylation luciferase reporter, 24 h; percent of 100 nM tunicamycin response; reporter increase, % at 12.5 µM; hit rate 0.23% among 360,000; AID 588692;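 active = mean luciferase reporter signal, scaled so untreated is 0 and the glycosylation-blocking control 100, at or above a set limit in every replicate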;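 note: luciferase carries N-glycosylation sites so blocking glycosylation raises the light; 0% = median of neutral control wells and 100% = median of 100 nM tunicamycin wells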
PAX8 inh HTS: inhibitors of PAX8 transcriptional activity in RMG-I cells; inhibition, % at 12.6 µM; RMG-I TPO-luciferase reporter, SteadyGlo, 24 h; hit rate 1.2% among 360,000;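 active = mean replicate inhibition at least 60% with every replicate also reaching 60%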;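 note: luciferase light reporting Pax8 driven TPO promoter activity; plate controls were median of neutral control wells for no effect and mitoxantrone controls for full effect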
Shn3 3UTR inh: reduces Shn3 3'UTR luciferase signal in osteoblasts; Clone20 osteoblast Shn3 3'UTR firefly luciferase, 24 h; inhibition, % at 12.5 µM; hit rate 0.52% among 360,000; AID 588674;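 active = mean inhibition of at least 75% with every replicate also reaching 75%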;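 note: 0% = median of neutral control wells and 100% = pilot-screen positive control compound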
Env fusion inh: inhibitors of HIV Env-mediated cell fusion; HeLa-JRFL Env/CEM21 cell fusion, luciferase; inhibition, % at 12.3 µM; hit rate 1.1% among 360,000; AID 651610;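 active = mean replicate inhibition score of at least 50 and every replicate individually at or above 50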;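 note: 0% = plate neutral controls and 100% = maraviroc near 300 nM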
EBV LMP1 NFkB: inhibitors of Epstein-Barr LMP1-induced NF-kappaB reporter; inhibition, % at 12.5 µM; LMP1-induced NF-kappaB luciferase reporter cells, luminescence; hit rate 0.69% among 350,000; in the data active = inhibition above about 41%;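 note: 0% = neutral control wells and 100% = reference inhibitor control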
* = called active by the depositor; [ ] = another dose, or the depositor's remark.

What do the screens show for `COc1ccc(C(=O)Nn2c(SCC(=O)N3CCC(C)CC3)nc3ccccc3c2=O)cc1`?
NSD2 HMT inh: 1.1; N-glyco inh: -24.3; PAX8 inh HTS: 46.7; Shn3 3UTR inh: 30.8; Env fusion inh: 15.0; EBV LMP1 NFkB: 69.9*

How did COC(=O)c1ccc2nc(Nc3nc4ccc(F)cc4s3)sc2c1 do in these assays?
NSD2 HMT inh: 1.9; N-glyco inh: -14.2; PAX8 inh HTS: 79.7*; Shn3 3UTR inh: 39.2; Env fusion inh: 56.9*; EBV LMP1 NFkB: 36.8

What do the screens show for `Cc1noc(C)c1NC(=O)N(C)C[C@@H]1OCCCC[C@H](C)Oc2ccc(NC(=O)NC(C)C)cc2C(=O)N([C@@H](C)CO)C[C@@H]1C`?
PAX8 inh HTS: 1.1; Env fusion inh: -97.8[16.7 µM]

Results for COc1cc(NC(=O)COC(=O)CNC(=O)C23CC4CC(CC(C4)C2)C3)cc(OC)c1 ?
NSD2 HMT inh: 2.0; N-glyco inh: 2.0; PAX8 inh HTS: 3.7; Shn3 3UTR inh: -15.1; EBV LMP1 NFkB: -4.1

Results for O=C(Nc1nc2ccccc2[nH]1)c1ccc(F)cc1 ?
NSD2 HMT inh: -1.8; N-glyco inh: -12.8; Shn3 3UTR inh: -9.4; EBV LMP1 NFkB: 29.5

How did O=C(NCCc1ccc(Cl)cc1)C1CCC(CNc2nc(=S)[nH]c3ccccc23)CC1 (stereo not given) do in these assays?
NSD2 HMT inh: -2.5; N-glyco inh: 1.8; PAX8 inh HTS: 40.2; Shn3 3UTR inh: 35.8; Env fusion inh: -18.1; EBV LMP1 NFkB: 14.7

Results for COc1c(F)cc2[nH]c3c(c2c1F)CCNC3=O ?
N-glyco inh: -0.6; PAX8 inh HTS: -29.8; Shn3 3UTR inh: 12.6; Env fusion inh: 65.1*; EBV LMP1 NFkB: 11.1

What do the screens show for `O=C(Nc1cc(C(F)(F)F)ccc1F)C1Cc2c(-c3ccccc3Oc3ccccc3)ccnc2O1` (stereo not given)?
NSD2 HMT inh: -3.6; N-glyco inh: -5.6; PAX8 inh HTS: 27.5; Shn3 3UTR inh: 37.1; Env fusion inh: 78.8*

How did C[C@H]1CN([C@@H](C)CO)C(=O)Cc2cc(N(C)C)ccc2O[C@H]1CN(C)S(=O)(=O)c1ccccc1 do in these assays?
PAX8 inh HTS: -7.8; Env fusion inh: 5.9[16.7 µM]

What do the screens show for `O=C(OCn1ncc(Cl)c(Cl)c1=O)c1cccc(C(F)(F)F)c1`?
N-glyco inh: -16.1; Shn3 3UTR inh: 96.8*; EBV LMP1 NFkB: 0.1

Results for CN(C)C(=O)c1cccc(-c2cnc3c(NC=O)cc(-c4ccccc4Cl)cn23)c1 ?
NSD2 HMT inh: 0.3; N-glyco inh: 35.5*; Shn3 3UTR inh: -5.9; Env fusion inh: -13.5

How did CCCNC(=O)N1CCN(S(=O)(=O)c2ccc(C)c(C)c2)CC1 do in these assays?
NSD2 HMT inh: 1.3; N-glyco inh: 0.2; Shn3 3UTR inh: -7.9; Env fusion inh: -6.2; EBV LMP1 NFkB: 46.8*

Results for CO[C@H](CN(C)S(=O)(=O)c1ccc(Cl)cc1)[C@@H](C)CN([C@@H](C)CO)S(=O)(=O)c1cccc(Cl)c1 ?
PAX8 inh HTS: -2.5; Env fusion inh: 77.2*[16.7 µM]

How did O=C(C(=O)N(Cc1ccccc1)Cc1ccccc1)c1c(-c2ccccc2)[nH]c2ccccc12 do in these assays?
N-glyco inh: -6.2; PAX8 inh HTS: 88.4*; Shn3 3UTR inh: 13.1; EBV LMP1 NFkB: -2.7

What do the screens show for `CCN(CC)c1ccc2c(Cl)c(Br)c(=O)oc2c1`?
N-glyco inh: -1.6; Shn3 3UTR inh: 98.3*; EBV LMP1 NFkB: -4.2

Results for CC(=O)N1CCN(c2ccc(NC(=O)c3ccc([N+](=O)[O-])o3)cc2Cl)CC1 ?
NSD2 HMT inh: -1.9; N-glyco inh: -18.4; PAX8 inh HTS: 101.5*; Shn3 3UTR inh: 96.3*; Env fusion inh: -105.8; EBV LMP1 NFkB: -26.3

What do the screens show for `CC(=O)Nc1nc2cc3c(cc2s1)OCCO3`?
N-glyco inh: -5.4; PAX8 inh HTS: -55.2; Shn3 3UTR inh: -25.7; Env fusion inh: -6.4; EBV LMP1 NFkB: 9.4

What do the screens show for `COc1ccc(C(NC(=O)C2CCN(Cc3ccc(Oc4ccccc4)cc3)CC2)c2ccccc2C)cn1` (stereo not given)?
NSD2 HMT inh: 0.8; N-glyco inh: -5.5; PAX8 inh HTS: 63.0*; Shn3 3UTR inh: 49.6; Env fusion inh: -4.0

What do the screens show for `CO[C@@H]1CN(C)C(=O)c2cc(NC(=O)c3ccc(-c4ccccc4)cc3)ccc2OC[C@@H](C)NC[C@@H]1C`?
PAX8 inh HTS: 12.5

How did Cc1c(C(C)C)c(=O)n(-c2ccc(S(=O)(=O)NCc3ccccc3)cc2)n1C do in these assays?
NSD2 HMT inh: -1.8; N-glyco inh: -4.3; PAX8 inh HTS: 15.8; Shn3 3UTR inh: 83.5*; Env fusion inh: 52.5; EBV LMP1 NFkB: 12.6

How did CC(C)NC(=O)Nc1ccc2c(c1)C(=O)N([C@@H](C)CO)C[C@@H](C)[C@H](CN(C)C(=O)Nc1ccc(C(F)(F)F)cc1)OCCCC[C@H](C)O2 do in these assays?
PAX8 inh HTS: 16.2; Env fusion inh: 19.4[16.7 µM]

Results for Cc1cccc(N=C2NN=C(c3ccccc3F)CS2)c1C ?
NSD2 HMT inh: 4.9; N-glyco inh: -7.3; PAX8 inh HTS: -19.9; Shn3 3UTR inh: 31.7; Env fusion inh: 4.6; EBV LMP1 NFkB: -19.9

What do the screens show for `COc1ccc(C#Cc2ccc([C@@H]3[C@H](CO)N4CCCCN(C(=O)Nc5cccc(F)c5)C[C@@H]34)cc2)cc1`?
PAX8 inh HTS: 76.3*

How did Nc1nc(Nc2ccccc2)nc2ccccc12 do in these assays?
NSD2 HMT inh: -5.2; N-glyco inh: -12.7; PAX8 inh HTS: -67.8; Shn3 3UTR inh: -44.3; Env fusion inh: -200.6; EBV LMP1 NFkB: -11.7

What do the screens show for `CC(C)(C)S(=O)(=O)N1C[C@H]2CC/C=C\C/C(c3ccccc3)=C\2[C@@H]1CCO`?
N-glyco inh: 38.0*; PAX8 inh HTS: -4.0; Shn3 3UTR inh: -7.2; Env fusion inh: -99.7; EBV LMP1 NFkB: -16.3

How did C[C@@H](O)C#Cc1ccc2c(c1)O[C@@H](CN(C)Cc1ccc(-c3ccccc3)cc1)[C@@H](C)CN([C@@H](C)CO)S2(=O)=O do in these assays?
PAX8 inh HTS: 50.2

How did O=C1C(Cl)=C(N2CCCCC2)C(=O)N1c1ccccc1Cl do in these assays?
NSD2 HMT inh: -3.8; N-glyco inh: 1.7; Shn3 3UTR inh: 4.7; Env fusion inh: -38.8; EBV LMP1 NFkB: -0.5

What do the screens show for `COc1ccc(NC(=O)Nc2ccc3c(c2)[C@@H]2C[C@@H](CC(=O)NCc4ccccn4)O[C@H](CO)[C@@H]2O3)cc1`?
PAX8 inh HTS: 8.5; Env fusion inh: -1.4[16.7 µM]

How did C[C@H](CO)N1C[C@H](C)[C@@H](CN(C)C(=O)CN(C)C)Oc2cc(-c3ccncc3)ccc2S1(=O)=O do in these assays?
PAX8 inh HTS: -13.8; Env fusion inh: -11.9[16.7 µM]

What do the screens show for `C[C@@H]1CN([C@H](C)CO)C(=O)c2cc(NC(=O)Cn3cnnn3)ccc2O[C@@H]1CN(C)Cc1ccc(Cl)c(Cl)c1`?
PAX8 inh HTS: -5.6; Env fusion inh: -16.5[16.7 µM]

Results for C/C(=N\Nc1cc(C)nc(-c2ccccc2O)n1)c1ccccc1 ?
NSD2 HMT inh: -2.4; N-glyco inh: -1.3; PAX8 inh HTS: -44.1; Shn3 3UTR inh: -0.8; Env fusion inh: -9.8; EBV LMP1 NFkB: -15.1

Screening results as filed in PubChem.
